High-throughput results (PubChem BioAssay)
The sample as a whole holds a higher share of hits than the screen did.
Dicer inh – blocks human Dicer maturation of pre-miR-21; Q9UPY3; cat-ELCCA pre-miR-21 Dicer processing, chemiluminescence; hits give high values; z-score at 25 µM; 47,000 compounds, 6% hits; AID 1347074; in the data active = z-score above about 3, passing the limit was not always enough;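 note: higher signal means more uncleaved substrate so more Dicer inhibition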
Target sequence (Q9UPY3 whole entry, looked up): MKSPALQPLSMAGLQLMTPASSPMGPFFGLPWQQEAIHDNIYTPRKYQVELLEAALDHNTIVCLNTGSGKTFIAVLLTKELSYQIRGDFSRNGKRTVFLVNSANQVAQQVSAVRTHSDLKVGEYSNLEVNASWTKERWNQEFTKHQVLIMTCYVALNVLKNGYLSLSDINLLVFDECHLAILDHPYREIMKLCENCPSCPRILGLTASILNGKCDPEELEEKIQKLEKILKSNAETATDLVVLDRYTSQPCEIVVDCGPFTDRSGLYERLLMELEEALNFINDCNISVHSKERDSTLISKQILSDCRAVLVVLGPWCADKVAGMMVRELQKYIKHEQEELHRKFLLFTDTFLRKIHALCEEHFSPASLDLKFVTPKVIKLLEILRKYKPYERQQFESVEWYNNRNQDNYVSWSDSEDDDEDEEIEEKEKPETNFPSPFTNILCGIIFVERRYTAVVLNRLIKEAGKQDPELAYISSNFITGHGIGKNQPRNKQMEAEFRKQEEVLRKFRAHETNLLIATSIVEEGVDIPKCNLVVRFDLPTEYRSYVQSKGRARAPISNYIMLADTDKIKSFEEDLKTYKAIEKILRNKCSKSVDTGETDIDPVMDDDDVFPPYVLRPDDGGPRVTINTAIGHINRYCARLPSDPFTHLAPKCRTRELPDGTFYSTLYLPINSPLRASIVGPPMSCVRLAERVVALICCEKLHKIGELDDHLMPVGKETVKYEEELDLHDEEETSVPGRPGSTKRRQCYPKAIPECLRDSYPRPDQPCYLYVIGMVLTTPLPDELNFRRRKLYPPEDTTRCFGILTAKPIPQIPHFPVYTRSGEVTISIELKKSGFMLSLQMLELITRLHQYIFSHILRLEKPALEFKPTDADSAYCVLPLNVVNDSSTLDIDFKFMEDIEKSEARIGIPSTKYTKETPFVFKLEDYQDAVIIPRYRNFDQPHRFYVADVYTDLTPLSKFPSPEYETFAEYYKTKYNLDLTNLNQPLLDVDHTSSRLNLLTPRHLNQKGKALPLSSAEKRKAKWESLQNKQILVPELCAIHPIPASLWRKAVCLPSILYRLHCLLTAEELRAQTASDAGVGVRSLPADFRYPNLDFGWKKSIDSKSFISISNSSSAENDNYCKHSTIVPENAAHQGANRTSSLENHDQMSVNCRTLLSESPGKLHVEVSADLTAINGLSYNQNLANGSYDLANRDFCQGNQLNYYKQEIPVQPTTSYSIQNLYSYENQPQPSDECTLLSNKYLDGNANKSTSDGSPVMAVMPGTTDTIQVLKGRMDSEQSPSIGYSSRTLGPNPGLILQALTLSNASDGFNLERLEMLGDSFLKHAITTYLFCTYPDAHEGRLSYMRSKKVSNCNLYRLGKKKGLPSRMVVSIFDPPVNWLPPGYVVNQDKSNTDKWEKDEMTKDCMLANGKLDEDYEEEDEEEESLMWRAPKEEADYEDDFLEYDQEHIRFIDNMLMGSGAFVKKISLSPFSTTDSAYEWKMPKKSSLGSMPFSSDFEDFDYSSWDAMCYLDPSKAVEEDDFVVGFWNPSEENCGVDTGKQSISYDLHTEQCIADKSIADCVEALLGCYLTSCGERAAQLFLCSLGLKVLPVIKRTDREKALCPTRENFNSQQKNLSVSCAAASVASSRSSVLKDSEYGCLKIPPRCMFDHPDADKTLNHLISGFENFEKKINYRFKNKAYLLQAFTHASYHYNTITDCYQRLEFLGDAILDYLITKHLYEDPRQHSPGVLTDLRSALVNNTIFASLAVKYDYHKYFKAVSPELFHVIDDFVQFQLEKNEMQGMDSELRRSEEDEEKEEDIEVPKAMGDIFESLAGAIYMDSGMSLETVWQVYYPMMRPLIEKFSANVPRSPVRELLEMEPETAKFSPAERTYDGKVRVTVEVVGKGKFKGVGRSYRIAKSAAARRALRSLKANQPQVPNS
Large screens that a line does not name were inactive.

CCOC(=O)c1sc(-c2ccccc2)nc1CSc1cc(C(F)(F)F)cc(C(F)(F)F)c1	none
COc1ccc(C2N3CC4(C)CN2CC(C)(C3)C4)cc1OC (stereo not drawn)	none
Cc1nn2c(C(F)(F)F)cc(-c3ccncc3)nc2c1-c1ccc(Cl)cc1	none
COc1ccc(C2CC(=O)C3=C(C2)Nc2nc4ccccc4n2C3c2ccco2)cc1 (stereo not drawn)	none
CS(=O)(=N/C=C(\C#N)S(=O)(=O)c1ccccn1)c1ccc(Cl)cc1 (stereo not drawn)	none
C#CC1(NC(=O)c2cc(Cl)cc(Cl)c2)CCCCC1	none
O=[N+]([O-])c1ccsc1Oc1ccc(Cl)cc1Cl	Dicer inh 4.2
Cc1c(/C=N/Nc2ccccn2)sc2ccccc12	none
CCOCCOC(=O)C1=C(C)NC2=C(C(=O)CC(C)(C)C2)C1c1cccc(O)c1 (stereo not drawn)	none
CCCN1C(=O)C(O)(CC(=O)c2ccccn2)c2ccccc21 (stereo not drawn)	none
COc1cc(OC)cc(-c2nc3n(n2)C(c2cc(OC)ccc2OC)C(C(N)=O)=C(C)N3)c1 (stereo not drawn)	none
Cn1c(-c2ccc(Cl)cc2)cnc1NCc1ccccc1F	Dicer inh 3.2
COc1c(Cl)cc(Cl)c(OC)c1C(=O)NC(=O)Nc1c(C)cc(Br)cc1C	none
Cc1cc(C)n(C(=O)C2COc3ccccc3O2)n1 (stereo not drawn)	none
CC(C)(C)/C=N/NS(=O)(=O)c1ccc(Cl)s1	none
Cc1ccc(NC(=O)CC(CC(=O)O)c2ccccc2)nc1 (stereo not drawn)	Dicer inh 3.68
COc1ccccc1C1C(C(=O)OC(C)C)=C(C)Nc2nnnn21 (stereo not drawn)	Dicer inh 3.2
O=C(O)CSc1ccc(F)cc1Cl	none
CC(=O)Oc1ccccc1/C(=C/C=C(c1ccccc1)c1ccccc1)N1CCOCC1	Dicer inh 4.3
Cc1ccc(N2C(=O)SC(Nc3ccc(S(N)(=O)=O)cc3)C2=O)cc1C (stereo not drawn)	none
COc1ccc(NC(=O)c2cc3nc(-c4ccco4)cc(C(F)(F)F)n3n2)cc1OC	none
Cc1ccc(C(CC(=O)c2ccco2)SCCO)cc1 (stereo not drawn)	none
CCOC(=O)c1c(C)n(-c2ccccc2)c2ccc(OC(=O)c3cccs3)cc12	none
CC1(C(=O)O)NC(c2ccc(O)cc2O)C2C(=O)N(c3ccc(Br)cc3)C(=O)C21 (stereo not drawn)	Dicer inh 5
c1ccc(-c2nnc(-c3ccccc3)o2)cc1	none
CCc1ccc(-c2c(C#N)c(N)nc3c2CCCCCC3)s1	none
Cc1c(Cl)cc(F)cc1S(N)(=O)=O	none
COC(=O)C1=C(C)NC2=C(C(=O)CC(C)(C)C2)C1c1ccc(OCc2ccc(Cl)cc2)c(OC)c1 (stereo not drawn)	none
CC(C)c1cc(Br)c(NC(=O)Nc2ccc3ccccc3n2)c(Br)c1	none
CCCOc1ccc(C2c3c(oc4ccccc4c3=O)C(=O)N2c2nc(C)c(C)s2)cc1OCC (stereo not drawn)	none
COC(=O)c1c(NC(=O)c2ccccc2Br)sc2c1CCC2	none
CCCCn1c(=O)oc2ccc(C)cc21	Dicer inh 3.6
CCOC(=O)NC(=S)NCCc1ccccn1	none
N#Cc1c(NC(=O)C2Cc3ccccc3CN2S(=O)(=O)c2ccc(F)cc2)sc2c1CCCC2 (stereo not drawn)	none
COc1ccc(C2Nc3c(C)cc(C)cc3-c3cc(C)nn32)cc1O (stereo not drawn)	Dicer inh 4.35
Cc1cc2n(n1)C(c1cccc(O)c1O)Nc1c(C)cccc1-2 (stereo not drawn)	none
Cc1ccc(S(=O)(=O)NC(=O)NCc2csc3ccc(Cl)cc23)cc1	none
COc1cc(C(=O)NN(C)C)cc(OC)c1OC	none
CC(=O)c1ccccc1N/C=C/c1nnnn1-c1ccccc1	none
S=C(NN=C1CCCCCC1)Nc1ccccc1	none
COc1ccc(O)c(C2=NN3C(C2)c2cccc(OC)c2OC3c2ccc(OC)c(OC)c2)c1 (stereo not drawn)	none
O=C(O)CCCNc1n[nH]c(=O)[nH]c1=O	none
N#Cc1cccc(N=Nc2c(O)ccc3ccccc23)c1	none
Cc1nc2c(cnn2-c2ccccc2)c(=O)o1	none
C=CCc1c(C)nc(SCC(=O)c2ccc(Cl)cc2)[nH]c1=O	none
S=C(N/N=C/c1ccccc1Cl)NC1CC2C=CC1C2 (stereo not drawn)	none
Cc1c(SCC(=O)Nc2ccc(Br)cc2)c(=O)[nH]c2cc3c(cc12)OCO3	none
CSc1nc(C=Nc2cccc(Cl)c2)c(O)n1Cc1cccc(Cl)c1	none
NC(=S)c1cc(C(F)(F)F)cc(C(F)(F)F)c1	none
C/C(Cc1nsc(Nc2ccccc2)n1)=N\Nc1cc(Cl)ccc1Cl	none
COC(=O)C1=C(C)NC2=C(C(=O)CC(c3ccccc3)C2)C1c1cccnc1 (stereo not drawn)	none
COC(=O)/C(=C/C(=O)c1ccc(Cl)cc1)Nc1ccccc1	none
Cc1ccc(OCC2CN(Cc3ccccc3)C(=O)O2)cc1 (stereo not drawn)	none
CCOc1ccc(S(=O)(=O)n2nnc3ccccc32)c2ccccc12	none
COc1cccc(C2Nc3c(C)cc(C)cc3-c3cc(C)nn32)c1OC (stereo not drawn)	Dicer inh 4.9
Oc1ccc(N2Cc3ccccc3C2)cc1	none
O=C(Nc1nc2ccccc2n1CCN1CCCCC1)C1CCCCC1	none
CC1CCC2C(=O)N(c3ccc(Br)cc3)C(=O)C2C1 (stereo not drawn)	none
CCOC(=O)C1=C(C)Nc2nnnn2C1c1cc(Br)ccc1OC (stereo not drawn)	Dicer inh 47
CSc1nc(C=Nc2ccc(Cl)cc2)c(O)n1Cc1ccccc1Cl	Dicer inh 4.7
CCOC(=O)c1c(NC(=O)c2nc3n(n2)C(C(F)F)CC(C)N3)sc2c1CCC(C)C2 (stereo not drawn)	none
COC(=O)C1c2ccccc2Oc2ccccc21	none
COc1ccc(CNc2ccccc2-c2nc3ccccc3[nH]2)cc1	none
O=C(c1cnn2c1NC(c1ccccc1)CC2C(F)(F)F)N1CCOCC1 (stereo not drawn)	none
O=C(CSc1nc2ccccc2s1)N1CCOCC1	none
COc1ccc(-c2ccc(=O)[nH]n2)cc1	none
Cc1ccc(S(=O)(=O)Oc2c(-c3ccccc3)c(=O)n(C)c3ccccc23)cc1	none
CCn1c2ccccc2c2cc(NC(=O)C(=O)NCC3CCCO3)ccc21 (stereo not drawn)	none
CCS(=O)(=O)Nc1cc2c(C(=O)O)c(C)n(S(=O)(=O)CC)c2cc1OC	none
COc1ccc(Oc2sccc2[N+](=O)[O-])cc1	none
Cc1ccc(NS(=O)(=O)c2sc3ccc(Cl)cc3c2C)cc1	none
Brc1ccc(C2Nc3cccc4cccc(c34)N2)cc1	Dicer inh 5
COc1ccc(NC(=O)Nc2cncc(C#Cc3ccccc3)c2)cc1	none
Cc1cc(C)c2c(N)c(C(=O)NNC(=S)NCc3ccccc3)sc2n1	Dicer inh 3
C=CCNc1nc2c(c(=O)[nH]c(=O)n2C)n1CCO	none
O=C1C2=C(c3ccccc3)c3cc(Cl)ccc3C2Sc2ccccc21 (stereo not drawn)	none
COc1cccc2c1OC(c1ccccc1)N1N=C(c3ccccc3O)CC21 (stereo not drawn)	none
N#CC1=C(SCc2ccccc2)SC(c2ccc(C(=O)O)cc2)NC1=O (stereo not drawn)	none
COc1ccc(Nc2ccnc3ccccc23)cc1	Dicer inh 3.6
CN(NC1OC(=O)c2ccccc21)c1ccccc1[N+](=O)[O-] (stereo not drawn)	Dicer inh 3.2
COc1ccc(C2C(C#N)=C3N=C(N)c4ccccc4N3C3=C2C(=O)CCC3)cc1OC (stereo not drawn)	none
Cc1ccc(NC(=O)CC(C)CC(=O)O)cc1 (stereo not drawn)	none
CCc1nc2nc(CSc3ccc(C)cc3)cc(=O)n2[nH]1	none
O=S(=O)(NNc1cnc2ccccc2n1)c1ccccc1C(F)(F)F	none
CCCc1cc(=O)[nH]c(SCc2ccccc2Cl)n1	none
O=C(Nc1ccc(Sc2ccccc2)nc1Sc1ccccc1)c1cccs1	none
